We go through seven compounds from PubChem BioAssay (EPA / NIEHS).

Read-out in assay [1]: Vascular cell adhesion molecule 1 (VCAM1), VCAM1 (gene 7412)
Put plainly: BSK_4H_VCAM1: BioMAP Diversity Plus: 4H Assay for Vascular cell adhesion molecule 1 (VCAM1) Biomarker Activity (AID 2283033).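 As to outcome: cell-surface VCAM-1 protein measured by ELISA.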 Conditions: primary human endothelial cells (HUVEC); actives raise or lower the signal. The procedure, abridged:
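In this human endothelial (HUVEC) system, biomarker ELISA was run 24 h after compound addition, and total protein in parallel wells was assessed by SRB at 560 nm; DMSO served as negative control.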

Read-out in assay [2]: Interferon-gamma inducible Protein 10 (IP10), CXCL10 (gene 3627)
Put plainly: BSK_BE3C_IP10: BioMAP Diversity Plus: BE3C Assay for Interferon-gamma inducible Protein 10 (IP10) Biomarker Activity (AID 2283034). Conditions: primary human bronchial epithelial cells; actives raise or lower the signal. In outline:
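BE3C cells (human bronchial epithelial, primary); 24 h exposure; ELISA for IP-10; DMSO-referenced bidirectional fit.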

Read-out in assay [3]: Monokine induced gamma interferon (MIG), CXCL9 (gene 4283)
Put plainly: BSK_BE3C_MIG: BioMAP Diversity Plus: BE3C Assay for Monokine induced gamma interferon (MIG) Biomarker Activity (AID 2283035).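 As to outcome: MIG protein measured by ELISA in BE3C cultures after 24 h of dosing.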 To be noted: primary human bronchial epithelial cells; actives raise or lower the signal. In outline: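 hu bronchial epithelial 1° cells, 24 h cpd; MIG by ELISA; bidirectional fit, DMSO = baseline.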

Read-out in assay [4]: Transforming growth factor beta 1 (TGFb1), TGFB1 (gene 7040)
Put plainly: BSK_BE3C_TGFb1: BioMAP Diversity Plus: BE3C Assay for Transforming growth factor beta 1 (TGFb1) Biomarker Activity (AID 2283036;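 as to outcome: TGF-b1 protein level measured by ELISA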). Conditions: primary human bronchial epithelial cells; actives raise or lower the signal. The procedure, abridged: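 TGF-b1 measured via ELISA, 24 h after chemical dosing of human bronchial epithelial cells (BE3C). Overt cytotoxicity assessed in parallel by SRB (0.1%, TCA-fixed, 560 nm); analysis bidirectional relative to DMSO.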

Read-out in assay [5]: Plasminogen activator inhibitor-1 (PAI1), SERPINE1 (gene 5054)
Put plainly: BSK_BE3C_PAI1: BioMAP Diversity Plus: BE3C Assay for Plasminogen activator inhibitor-1 (PAI1) Biomarker Activity (AID 2283037). Conditions: primary human bronchial epithelial cells; actives raise or lower the signal. The procedure, abridged: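 In this multiplexed primary-cell system, bronchial epithelial cells receive test chemical and are sampled at 24 h. PAI-1 is read by ELISA, with DMSO serving as negative control for bidirectional fitting.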

Read-out in assay [6]: urokinase plasminogen activator (uPA), PLAU (gene 5328)
Put plainly: BSK_BE3C_uPA: BioMAP Diversity Plus: BE3C Assay for urokinase plasminogen activator (uPA) Biomarker Activity (AID 2283038).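 As to outcome: uPA protein level quantified by ELISA in cell cultures; uPA read one day after compound addition.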 Conditions: primary human bronchial epithelial cells; actives raise or lower the signal. In outline: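 Human primary bronchial epithelial cells were exposed to chemical for 24 h, then uPA levels were measured by ELISA. Responses were fitted bidirectionally against DMSO as negative control and baseline. Parallel SRB staining of total protein gauged overt cytotoxicity.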

Read-out in assay [7]: Urokinase-type plasminogen activator receptor (uPAR), PLAUR (gene 5329)
Put plainly: BSK_BE3C_uPAR: BioMAP Diversity Plus: BE3C Assay for Urokinase-type plasminogen activator receptor (uPAR) Biomarker Activity (AID 2283039).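 As to outcome: cells exposed to compound for one day before measurement.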 To be noted: primary human bronchial epithelial cells; actives raise or lower the signal. In outline: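 Chemically treated human bronchial epithelial cells (lung primary) are assayed for uPAR by ELISA after 24 h, with data fitted in both directions using DMSO as negative control.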

Read-out in assay [8]: Interleukin-6 (IL6), IL6 (gene 3569)
Put plainly: BSK_CASM3C_IL6: BioMAP Diversity Plus: CASM3C Assay for Interleukin-6 (IL6) Biomarker Activity for (AID 2283040). To be noted: primary human coronary artery smooth muscle cells; actives raise or lower the signal.

Read-out in assay [9]: Tissue plasminogen activator (tPA), PLAT (gene 5327)
Put plainly: BSK_BE3C_tPA: BioMAP Diversity Plus: BE3C Assay for Tissue plasminogen activator (tPA) Biomarker Activity (AID 2283041).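 As to outcome: tPA level quantified by ELISA one day after compound addition.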 Conditions: primary human bronchial epithelial cells; actives raise or lower the signal. The procedure, abridged: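 Using human lung primary bronchial epithelial cells, tPA was measured by ELISA 24 h after dosing; data fitted relative to DMSO.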

Read-out in assay [10]: Interleukin-8 (IL8), CXCL8 (gene 3576)
Put plainly: BSK_CASM3C_IL8: BioMAP Diversity Plus: CASM3C Assay for Interleukin-8 (IL8) Biomarker Activity (AID 2283042).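 Also: IL-8 protein level quantified by ELISA.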 Conditions: primary human coronary artery smooth muscle cells; actives raise or lower the signal.

Read-out in assay [11]: Human Leukocyte Antigen - DR isotype (HLADR), HLA-DRA (gene 3122)
Put plainly: BSK_CASM3C_HLADR: BioMAP Diversity Plus: CASM3C Assay for Human Leukocyte Antigen - DR isotype (HLADR) Biomarker Activity (AID 2283043).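 Also: cell-surface HLA-DR protein level quantified by ELISA.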 Conditions: primary human coronary artery smooth muscle cells; actives raise or lower the signal.

Read-out in assay [12]: Macrophage colony-stimulating factor (MCSF), CSF1 (gene 1435)
Put plainly: BSK_CASM3C_MCSF: BioMAP Diversity Plus: CASM3C Assay for Macrophage colony-stimulating factor (MCSF) Biomarker Activity (AID 2283044).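 Also: M-CSF protein amount quantified by ELISA after 24 h exposure.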 To be noted: primary human coronary artery smooth muscle cells; actives raise or lower the signal.

Read-out in assay [13]: Low-density lipoprotein receptor (LDLR), LDLR (gene 3949)
Put plainly: BSK_CASM3C_LDLR: BioMAP Diversity Plus: CASM3C Assay for Low-density lipoprotein receptor (LDLR) Biomarker Activity (AID 2283045).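 Also: LDLR protein level on the cell surface quantified by ELISA.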 To be noted: primary human coronary artery smooth muscle cells; actives raise or lower the signal.

Read-out in assay [14]: Monocyte Chemoattractant Protein-1 (MCP1), CCL2 (gene 6347)
Put plainly: BSK_CASM3C_MCP1: BioMAP Diversity Plus: CASM3C Assay for Monocyte Chemoattractant Protein-1 (MCP1) Biomarker Activity (AID 2283046).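 Also: MCP-1 level quantified by ELISA 24 h after dosing.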 To be noted: primary human coronary artery smooth muscle cells; actives raise or lower the signal.

Assay [15] can be described thus: BSK_CASM3C_Proliferation: Cell Proliferation Assessment in the BioMAP Diversity Plus: CASM3C Assay (AID 2283047).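 Also: sulforhodamine B total protein stain as relative cell number at 560 nm; sub-confluent cells exposed 48 h before staining; fitted both ways against DMSO so gain or loss of cell number.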 Conditions: primary human coronary artery smooth muscle cells.
Read-out in assay [16]: Monokine induced gamma interferon (MIG), CXCL9 (gene 4283)
Put plainly: BSK_CASM3C_MIG: BioMAP Diversity Plus: CASM3C Assay for Monokine induced gamma interferon (MIG) Biomarker Activity (AID 2283048). To be noted: primary human coronary artery smooth muscle cells; actives raise or lower the signal.

Read-out in assay [17]: serum amyloid A (SAA), SAA1 (gene 6288)
Put plainly: BSK_CASM3C_SAA: BioMAP Diversity Plus: CASM3C Assay for serum amyloid A (SAA) Biomarker Activity (AID 2283049).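 Also: SAA protein level quantified by ELISA.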 Conditions: primary human coronary artery smooth muscle cells; actives raise or lower the signal.

The nature of assay [18]: BSK_CASM3C_SRB: Viability Assessment in the BioMAP Diversity Plus: CASM3C Assay (AID 2283050).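 Also: total protein by SRB staining as cytotoxicity measure in parallel cultures.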 To be noted: primary human coronary artery smooth muscle cells.
Read-out in assay [19]: Thrombomodulin, THBD (gene 7056)
Put plainly: BSK_CASM3C_Thrombomodulin: BioMAP Diversity Plus: CASM3C Assay for Thrombomodulin Biomarker Activity (AID 2283051).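 Also: thrombomodulin protein level measured by ELISA 24 h after dosing.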 Conditions: primary human coronary artery smooth muscle cells; actives raise or lower the signal.

Read-out in assay [20]: Tissue Factor, F3 (gene 2152)
Put plainly: BSK_CASM3C_TissueFactor: BioMAP Diversity Plus: CASM3C Assay for Tissue Factor Biomarker Activity (AID 2283052).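 Also: cell surface tissue factor protein level read by ELISA.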 To be noted: primary human coronary artery smooth muscle cells; actives raise or lower the signal.

Each structure is given as a SMILES string. Some structures have more than one record in an assay (separate samples or runs), and their calls can disagree. Active and inactive are the calls of the source. The calls were made as follows: active = hit-call score of the fitted dose curve at least 0.9, where 1 is the maximum; inactive = score below 0.9.

On to `Cc1ccc2n[nH]nc2c1`, for which the result in assay [1], in assay [2], in assay [3], in assay [4], in assay [5] and in [6] was inactive. For the same compound, the outcome in assay [7], in assay [8], in assay [9], in assay [10], in assay [11] and in assay [12] was inactive. Besides, the result in [13], in assay [14], in assay [15], in assay [16], in assay [17] and in assay [18] was inactive. Further, the outcome in [19] and in [20] was inactive.

For orientation: AC50 means the midpoint of the concentration-response curve, whichever way the signal moves. As for `CC[Si](OC(C)=O)(OC(C)=O)OC(C)=O`, the AC50 in assay [1] was 0.195 µM (active). Further, the outcome in assay [1], in assay [2], in assay [3], in [5], in assay [6] and in [7] was inactive. Also, the outcome in [8], in [9], in assay [10], in [11], in assay [12] and in [13] was inactive. The outcome in assay [14], in assay [15], in [16], in assay [17], in assay [18] and in assay [19] was inactive. Moreover, in [20], the result was inactive.

Regarding `O=C1OC2(c3cc(Br)c(O)c(Br)c3Oc3c2cc(Br)c(O)c3Br)c2c(Cl)c(Cl)c(Cl)c(Cl)c21`, the AC50 in [1] is 4.23 µM (active); in assay [2], 0.818 µM (active); in assay [3] it was 2.49 µM (active); in assay [4], 0.587 µM (active); in assay [5] it was 0.563 µM (active); in assay [6] it was 0.736 µM (active). Besides, the AC50 in assay [7] is 0.84 µM (active); in assay [9], 0.744 µM (active); in assay [14], 0.0114 µM (active). In addition, the outcome in [8], in assay [10], in assay [11], in [12], in assay [13] and in assay [15] was inactive. Further, the outcome in assay [16], in assay [17], in [18], in assay [19] and in assay [20] was inactive.

In the case of `CC(C)Oc1ccccc1O`, the result in [1], in assay [2], in [3], in assay [4], in [5] and in [6] was inactive. Further, the outcome in assay [7], in assay [8], in assay [9], in assay [10], in assay [11] and in assay [12] was inactive. Further, the outcome in [13], in assay [14], in assay [15], in assay [16], in assay [17] and in assay [18] was inactive. Also, the result in assay [19] and in assay [20] was inactive.

`CCCCC/C=C/C=C/C=O`: the AC50 is 33.3 µM (active) in [1]; 28.4 µM (active) in assay [2]; 34.3 µM (active) in [3]; 31.3 µM (active) in [6]; 23.7 µM (active) in assay [11]; 20 µM (active) in [12]. Also, the AC50 in assay [14] is 36.1 µM (active); in [15] it was 30.3 µM (active); in assay [18] it was 32.3 µM (active); in assay [20], 30.8 µM (active). For the same compound, the result in [4], in [5], in assay [7], in assay [8], in assay [9] and in assay [10] was inactive. Besides, the outcome in assay [13], in [16], in assay [17] and in assay [19] was inactive.

As to `O=C=NC1CCC(CC2CCC(N=C=O)CC2)CC1` (stereo not given), the outcome in assay [1], in assay [2], in assay [3], in [4], in assay [5] and in assay [6] was inactive. Further, the result in assay [7], in [8], in assay [9], in [10], in assay [11] and in assay [12] was inactive. The result in [14], in assay [16], in [17], in [18], in [19] and in assay [20] was inactive. The values for the AC50 in [13] and in [15] were 0.0156 µM (active) and 0.0151 µM (active), respectively.

In the case of `CC(C)(COC(=O)c1ccccc1)COC(=O)c1ccccc1`, the AC50 in [1] was 20 µM (active). The outcome in assay [2], in assay [3], in [4], in assay [5], in assay [6] and in assay [7] was inactive. Also, the outcome in assay [8], in assay [9], in [10], in assay [11], in assay [12] and in assay [13] was inactive. For the same compound, the outcome in assay [14], in assay [15], in assay [16], in assay [17], in assay [18] and in assay [19] was inactive. Besides, the result in [20] was inactive.
